Source: PubChem BioAssay
NRP1-CendR mod: modulators of CendR peptide binding to human neuropilin-1 | 0.85% of 360,000 active | inhibition, % at 25 µM | FAM-RPARPAR peptide binding to NRP-1, fluorescence polarization | O14786;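 active means inhibition or corrected inhibition above about 18%, plus a signal ratio from 0.5 to 1.5, limit read from the data, passing the limit was not always enough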
ALR inh: human ALR oxidase inhibition via reduced H2O2. P55789. purified ALR, DTT oxidation, H2O2 HRP-luminol luminescence. inhibition, % (test concentration not listed). 3.8% of 290,000 active. AID 485317;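 active means mean replicate inhibition above about 79%, with every replicate also reaching it, limit read from the data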
Target sequence (P55789 whole entry, looked up): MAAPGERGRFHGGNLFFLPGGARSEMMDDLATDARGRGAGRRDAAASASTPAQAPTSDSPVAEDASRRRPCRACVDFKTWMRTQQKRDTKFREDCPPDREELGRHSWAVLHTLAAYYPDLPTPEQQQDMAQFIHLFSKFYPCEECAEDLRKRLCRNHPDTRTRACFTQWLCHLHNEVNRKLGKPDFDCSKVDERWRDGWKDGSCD
APOBEC3G inh: APOBEC3G (human) deaminase inhibition; 0.28% of 330,000 active; recombinant A3G, ssDNA deamination FAM/TAMRA fluorescence; inhibition, % at 20 µM; Q9HC16;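 active means inhibition of at least 40% at 20 µM, with no more than 30% in the related APOBEC3A deaminase screen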;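 further: plate controls were DMSO wells with A3G for no effect and wells lacking A3G enzyme for full effect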
Target sequence (Q9HC16 whole entry, looked up): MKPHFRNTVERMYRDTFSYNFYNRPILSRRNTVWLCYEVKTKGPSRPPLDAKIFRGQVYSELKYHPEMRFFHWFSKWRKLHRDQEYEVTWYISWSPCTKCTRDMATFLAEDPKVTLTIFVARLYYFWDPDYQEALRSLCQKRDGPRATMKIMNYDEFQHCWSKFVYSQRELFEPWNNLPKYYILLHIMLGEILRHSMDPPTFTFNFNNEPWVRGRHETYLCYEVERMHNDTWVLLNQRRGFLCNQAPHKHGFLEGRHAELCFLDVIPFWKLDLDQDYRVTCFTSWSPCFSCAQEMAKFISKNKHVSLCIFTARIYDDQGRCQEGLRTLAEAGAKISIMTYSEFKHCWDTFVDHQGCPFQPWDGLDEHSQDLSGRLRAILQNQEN
PfM18AAP inh: PfM18AAP enzyme inhibition; recombinant PfM18AAP, H-Glu-NHMec fluorogenic cleavage; inhibition, % at 7.35 µM; 1.2% of 290,000 active; AID 1822;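 active means inhibition above the campaign mean inhibition over all tested compounds plus 3 SD, cut at about 28% in these data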;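 further: 0% = plate median of test compound wells and 100% = 2 mM ZnCl2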
APOBEC3A inh: blocks human APOBEC3A ssDNA deamination. inhibition, % at 20 µM. recombinant A3A, FAM/TAMRA ssDNA deamination fluorescence. 0.41% of 330,000 active. P31941. AID 493011;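 active means at least 40% inhibition at 20 µM here, with at most 30% in a related deaminase screen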;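 further: plate controls were A3A with DMSO for no effect and wells lacking A3A enzyme for full effect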
CR mimetic SO: yeast age-related superoxide inhibition as caloric restriction mimetic. S. cerevisiae aged cells, superoxide DHE fluorescence; active compounds read low. superoxide response (% of plate mean), % at 10 µM. 0.18% of 330,000 active;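 active means superoxide response under a set limit, about three screen SD below normal, cut at about 65% in these data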;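 further: yeast aged for seven days with compound at 30 °C before DHE staining; 100% = average MFI of all compound-treated wells on the plate with controls excluded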
Starred values were filed as active, the others as inactive; · = no result given. This is a sample that favours compounds with a hit; in the whole collection about 5.2% have one here.

SMILES	NRP1-CendR mod	ALR inh	APOBEC3G inh	PfM18AAP inh	APOBEC3A inh	CR mimetic SO
O=C(CSC(=S)N1CCOCC1)Nc1ccc(S(=O)(=O)Nc2ncccn2)cc1	10.6	42.1	-4.2	-12.9	-6.3	95.7
COc1cc(/C=N/NC(=O)c2cccs2)ccc1O	7.2	99.1*	-5.1	2.0	0.3	103.7
CN(C)CCN(C(=O)c1ccc(S(=O)(=O)N(C)C)cc1)c1nc2cc3c(cc2s1)OCCO3	1.7	·	-4.3	0.7	-0.1	92.8
CCCCNC(=S)NNC(=O)c1ccoc1C	-4.6	·	-2.8	29.2*	-0.1	82.5
COc1ccccc1-c1n[nH]c(=S)n1Cc1ccccc1	-1.3	85.6*	30.5	17.1	3.9	98.7
O=C(N/N=C/c1cc(Br)c(Br)o1)c1cccnc1	31.2*	-69.4	2.0	2.2	10.4	92.3
O=C(NC1CCN(Cc2ccccc2)CC1)c1ccc(Cl)cc1Cl	4.3	1.0	-3.1	-11.0	-6.1	89.7
COc1ccc(NC(=O)CSc2c(C)n[nH]c2C)cc1	17.4	98.6*	1.5	-3.8	4.1	106.6
CC(=O)NC(=O)c1cnn(-c2ccccc2)c1N	36.4*	2.2	-10.8	2.9	-1.0	95.0
COc1ccc(S(=O)(=O)Cc2ccc(C(=O)N3CCN(c4ccc(Cl)cc4)CC3)o2)cc1	3.4	85.5*	1.2	-2.0	4.1	104.7
C=CCn1c(-c2cccc(OC)c2OC)n[nH]c1=S	-9.0	65.1	12.3	16.9	-4.3	111.1
Cc1oc(-c2cccc(Cl)c2)nc1CN1CCC(C(=O)NC2CC2)CC1	5.4	-1.6	12.6	-4.8	-3.7	98.2
Cc1cc(Oc2ccc(=O)n(C)n2)nc(=S)[nH]1	·	46.9	-6.1	28.4*	-2.1	98.6
CCOC(=O)CCC(NC(=O)CCC(=O)NC(CCC(=O)OCC)C(=O)OCC)C(=O)OCC (stereo not given)	7.2	9.0	-10.0	0.7	-2.2	107.7
Fc1ccc(NC(=S)NN2CCOCC2)cc1Cl	8.2	34.0	0.4	3.1	5.5	101.5
Nc1nc2ccc(-c3nc4ccccc4o3)cc2s1	-6.5	96.9*	-3.7	6.5	2.9	85.4
Cc1ccc(C)c(S(=O)(=O)N2CCN(C(=O)CSc3ccccc3F)CC2)c1	23.7*	-0.5	-6.7	-0.5	-0.9	104.0
O=C(CSC1CC(=O)N(CCc2ccccc2)C1=O)Nc1ccc(Br)cc1 (stereo not given)	-11.0	21.2	-0.1	9.3	1.7	94.1
COc1ccc(/C=c2\s/c(=C\C(=O)C(C)(C)C)[nH]c2=O)cc1O	3.9	89.4*	-5.4	19.1	-0.6	95.0
Cc1ccc(C(=O)N/C(=C/c2ccco2)C(=O)N2CCCCCC2)cc1	-21.4	6.8	-7.1	11.1	-2.7	91.8
COC(=O)c1cc(-c2cccc(OC)c2)n[nH]1	-3.0	8.2	-3.6	2.2	2.9	96.8
O=C(Nc1ccccc1)C1CCCN1S(=O)(=O)c1ccc(Br)cc1 (stereo not given)	1.7	-3.7	-3.0	1.9	-1.2	108.4
COc1ccc(-c2c(C(=O)c3ccccc3)[nH]c(N)c2C(=O)NC2CC2)cc1OC	-10.1	·	·	·	·	·
CCn1c(NCc2cc(OC)c(OC)c(OC)c2)nc2ccccc21	2.2	96.7*	5.7	-1.0	-4.6	99.7
COc1ccccc1NS(=O)(=O)c1cc(NC(=O)c2sccc2C)ccc1N1CCOCC1	-12.1	·	-4.1	1.3	-3.4	98.4
SMILES	NRP1-CendR mod	ALR inh	APOBEC3G inh	PfM18AAP inh	APOBEC3A inh	CR mimetic SO
CCc1nc(SCC(=O)c2ccc(C)c(C)c2)n[nH]1	0.1	93.1*	-8.8	-7.0	-1.4	104.6
Cc1ccccc1NC(=O)C1CCCN(S(=O)(=O)c2ccc3c(c2)C(C)(C)C(=O)N3C)C1 (stereo not given)	-6.5	-5.5	-7.2	-1.0	0.0	99.9
CCCNC(=O)C1(C)CCCN(C(=O)C(c2ccccc2)c2ccccc2)C1 (stereo not given)	13.5	·	·	·	·	·
CNc1nnc(SCC(=O)c2cc(C)n(C3CC3)c2C)s1	0.5	91.6*	2.0	·	2.5	117.1
CCN1CCCC1CNC(=O)C1c2ccccc2C(=O)N(CCOC)C1c1ccc(F)cc1 (stereo not given)	9.9	15.9	2.1	-5.4	2.8	118.2
Nc1nc(SCC(=O)Nc2ccccc2Oc2ccccc2)n[nH]1	-8.3	-13.8	-5.0	-6.9	-2.3	98.5
CCN(CC)c1ccc(/C=C/c2cccc[n+]2C)c(OC)c1	131.5	98.7*	-12.8	5.4	36.7	93.3
N#Cc1nc(-c2ccco2)oc1NCc1cccnc1	-4.8	18.5	-0.4	5.1	-1.1	87.8
CCOC(=O)COc1c(Br)cc(C2NC(=O)NC(C)=C2C(C)=O)cc1OC (stereo not given)	-20.9	-3.5	-0.8	-2.8	8.2	99.2
Cc1ccc(O)c(NC(=O)C2CCCN2C(=O)OCc2ccccc2)c1 (stereo not given)	3.7	87.1*	-7.2	3.8	-5.8	105.2
O=C(Nc1ccc(O)cc1)C1CCCO1 (stereo not given)	13.4	99.3*	-0.2	-6.4	1.5	108.2
CN(Cc1ccccc1)C(=O)c1[nH]cnc1C(=O)NCc1ccc(CNC(=O)OC(C)(C)C)cc1	30.1*	-4.4	-3.7	·	1.9	88.8
CCOc1cc(C(=O)NCCCNC(=O)c2cc(OCC)c(OCC)c(OCC)c2)cc(OCC)c1OCC	2.2	-3.9	7.5	·	3.9	106.3
CC(C)CNC(=O)/C=C/C=C/CCCC/C=C/c1ccc2c(c1)OCO2	25.2*	1.0	-10.8	·	-3.6	89.4
C(=Cc1nc2ccccc2o1)c1ccc2c(c1)OCO2	26.4*	·	·	·	·	·
COc1cc(C(=S)N2CCCC2)ccc1O	1.8	93.8*	1.9	-30.7	0.7	116.8
Cc1cc(C)cc(NC(=O)C(OC(=O)C2=COCCO2)c2ccccc2)c1 (stereo not given)	-10.6	27.5	6.4	-0.4	0.9	82.0
CCN(CC)C(C(=O)NC1CCCCC1)c1ccc(C)cc1 (stereo not given)	-7.3	-19.2	-8.8	-13.9	-0.4	91.1
Cc1cc(=S)c2ccccc2[nH]1	-15.4	-1.6	-4.4	8.3	-3.3	92.9
COc1ccc(OCC(=O)Sc2ccc(C)cc2)cc1	2.6	98.2*	-4.6	-4.2	0.3	87.0
O=C(c1cccc(Br)c1)N1CCN(S(=O)(=O)N2CCOCC2)CC1	8.2	-4.0	-4.0	-1.3	-2.5	97.8
CCOC(=O)N1CCN(C(=O)Nc2ccc3nc(C)c(C)nc3c2)CC1	44.4*	-32.1	0.4	4.5	4.2	89.8
COc1cccc(-c2cc(N3C(=O)Nc4ccccc4N3O)n[nH]2)c1	5.0	-23.6	-0.1	-1.3	0.0	117.4
COC(=O)c1cc(Cl)cc(Cl)c1OS(=O)(=O)N(C)C	3.1	98.9*	-5.3	-6.7	-1.4	91.0
CC1CCN(C(=O)c2[nH]cnc2C(=O)NCc2ccc(CNC(=O)OC(C)(C)C)cc2)CC1	30.0*	-1.3	-12.6	·	-3.7	102.0
